According to the supplement of paper PMC6607015:
Where a name gives a salt, the structure may show the parent alone.

What was measured:
Conditions in all cases: compound concentration in added solution (µM; 5 µl added to 20 µl cells): 10; 18 h
[1] = system: A431; experiment: LBPA endosome anti-LBPA integrated intensity (sum per cell), Z-score; higher = more LBPA staining
How it was run: (§1)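 Four 20× images per well were taken of HeLa MZ or A431 cells that had been seeded at 3,500 per well in 20 µl onto 5 µl of 10 µM compound solution in duplicate 384-well imaging plates. Before imaging, cells were incubated 18 h, fixed in 4% PFA and stained with 6C4 anti-LBPA antibody, filipin, propidium iodide and CellTracker green. Values are Z-scores normalised in AcuityXpress from MetaXpress-derived per-cell integrated LBPA or filipin intensity, either whole-cell or within LBPA endosomes.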

[2] = system: HeLa MZ; experiment: as above
How it was run: as §1

[3] = system: A431; experiment: whole-cell filipin (free cholesterol) integrated intensity, Z-score; higher = more cholesterol staining
How it was run: as §1

[4] = system: HeLa MZ; experiment: as above
How it was run: as §1

[5] = system: A431; experiment: filipin (cholesterol) integrated intensity within LBPA endosomes, Z-score; higher = more cholesterol in LBPA endosomes
How it was run: as §1

[6] = system: HeLa MZ; experiment: as above
How it was run: as §1

SMILES	LBPA endosome anti-LBPA integrated intensity (z-score) [1]	LBPA endosome anti-LBPA integrated intensity (z-score) [2]	whole-cell filipin (z-score) [3]	whole-cell filipin (z-score) [4]	filipin (z-score) [5]	filipin (z-score) [6]
O=S(=O)(O)CCS [Mesna]	-0.366	0.0893	-0.163	0.141	-0.454	-0.55
CCN1CCN(C(=O)N[C@@H](C(=O)N[C@@H]2C(=O)N3[C@@H]2SC(C)(C)[C@@H]3C(=O)O)c2ccccc2)C(=O)C1=O [Piperacillin sodium salt]	-0.232	-0.383	-0.0934	-0.425	-0.285	-0.478
O=C(O)c1cn(C2CC2)c2cc(N3CCNCC3)c(F)cc2c1=O [Ciprofloxacin hydrochloride hydrate]	-0.633	-0.847	-0.925	-0.971	-0.579	-0.519
CC(=O)OCC(=O)[C@@]1(OC(C)=O)[C@@H](C)C[C@H]2[C@@H]3C[C@H](F)C4=CC(=O)C=C[C@]4(C)[C@@]3(F)[C@@H](O)C[C@@]21C [Diflorasone Diacetate]	-0.283	-0.262	-0.254	-0.816	-0.354	-0.539
CCc1cc(C(N)=S)ccn1 [Ethionamide]	-0.517	-0.148	-0.588	0.221	-0.493	-0.459
CCCCOc1cc(C(=O)OCCN(CC)CC)ccc1N [Benoxinate hydrochloride]	1.79	1.63	0.624	-0.0981	0.826	0.624
NS(=O)(=O)c1cc2c(cc1Cl)NC(CC1CCCC1)NS2(=O)=O (stereo not drawn) [Cyclopenthiazide]	-0.58	-0.971	-0.203	-0.467	-0.442	-0.628
CCn1cc(C(=O)O)c(=O)c2cc(F)c(N3CCNC(C)C3)c(F)c21 (stereo not drawn) [Lomefloxacin hydrochloride]	-0.676	-1.53	-1.2	-0.837	-0.597	-0.65
CN1[C@@H]2CC[C@H]1C[C@@H](OC(=O)C(O)c1ccccc1)C2 (mixture of isomers) [Homatropine hydrobromide (R,S)]	-0.625	-0.216	-0.825	-0.838	-0.591	-0.57
O=c1n(CCCN2CCN(c3cccc(Cl)c3)CC2)nc2ccccn12 [Trazodone hydrochloride]	0.505	2.35	0.713	1.12	0.872	1.04
O=c1[nH]cnc2c1ncn2[C@H]1CC[C@@H](CO)O1 [Didanosine]	-0.649	-1.14	-1.2	-0.832	-0.585	-0.693
CO/N=C(\C(=O)N[C@@H]1C(=O)N2C(C(=O)O)=C(COC(C)=O)CS[C@H]12)c1csc(N)n1 [Cefotaxime sodium salt]	-0.36	-0.201	-0.822	-0.63	-0.554	-0.583
COc1ccc(CCN(C)CCCC(C#N)(c2ccc(OC)c(OC)c2)C(C)C)cc1OC (stereo not drawn) [Verapamil hydrochloride]	2.51	2.93	2.24	0.413	2.46	1.49
CCc1cccc(CC)c1NC(=O)CN(CC(=O)O)CC(=O)O [Etifenin]	-0.633	-1.24	-0.798	-0.697	-0.521	-0.638
CC(=O)SCC(Cc1ccccc1)C(=O)NCC(=O)OCc1ccccc1 (stereo not drawn) [Racecadotril]	-0.747	-1.18	-0.139	-0.415	-0.589	-0.468
CNC1(C)C2CCC(C2)C1(C)C (stereo not drawn) [Mecamylamine hydrochloride]	-0.608	-1.35	-0.41	-0.324	-0.495	-0.557
CCC[C@@H]1C[C@@H](C(=O)N[C@@H]([C@H]2O[C@H](SC)[C@H](O)[C@@H](O)[C@H]2O)[C@@H](C)O)N(C)C1 [Lincomycin hydrochloride]	-0.565	-0.696	-0.903	-1.08	-0.504	-0.682
O=C1NCN(c2ccccc2)C12CCN(CCCC(c1ccc(F)cc1)c1ccc(F)cc1)CC2 [Fluspirilen]	2.78	1.04	1.65	1.64	4.57	4.14
COc1ccc(CC2c3cc(OC)c(OC)cc3CC[N+]2(C)CCC(=O)OCCCCCOC(=O)CC[N+]2(C)CCc3cc(OC)c(OC)cc3C2Cc2ccc(OC)c(OC)c2)cc1OC (stereo not drawn) [Atracurium besylate]	-0.229	-0.154	-0.0896	-0.584	-0.0589	0.0777
CCc1oc2ccccc2c1C(=O)c1cc(Br)c(O)c(Br)c1 [Benzbromarone]	-0.388	-0.283	-0.536	-0.296	-0.47	-0.42
CCn1nc(C(=O)O)c(=O)c2cc3c(cc21)OCO3 [Cinoxacin]	-0.298	0.452	-0.393	-0.0614	-0.442	-0.322
O=C(O)c1ccccc1C(=O)Nc1ccc(S(=O)(=O)Nc2nccs2)cc1 [Phthalylsulfathiazole]	-0.455	-0.249	-0.41	-0.101	-0.471	-0.557
CC(C)(C)NCC(O)c1cc(O)cc(O)c1 (stereo not drawn) [Terbutaline hemisulfate]	-0.651	-1.35	-0.395	-0.481	-0.593	-0.644
O=C(O)COC(=O)Cc1ccccc1Nc1c(Cl)cccc1Cl [Aceclofenac]	-0.449	-0.174	-0.423	-0.27	-0.383	-0.402

SMILES	LBPA endosome anti-LBPA integrated intensity (z-score) [1]	LBPA endosome anti-LBPA integrated intensity (z-score) [2]	whole-cell filipin (z-score) [3]	whole-cell filipin (z-score) [4]	filipin (z-score) [5]	filipin (z-score) [6]
OCCOCCN1CCN(C2=Nc3ccccc3Sc3ccccc32)CC1 [Quetiapine]	-0.603	0.201	-0.454	-0.549	-0.515	-0.0994
COc1ccc2[nH]c([S+]([O-])Cc3ncc(C)c(OC)c3C)nc2n1 (stereo not drawn) [Tenatoprazole]	-0.331	0.434	-0.478	0.112	-0.438	-0.258
COC(=O)[C@@H]1[C@H]2C[C@H]3c4[nH]c5ccccc5c4CCN3C[C@@H]2CC[C@@H]1O [Yohimbine hydrochloride]	-0.468	-0.264	-0.685	-0.575	-0.434	-0.333
C[C@]12C=CC(=O)C=C1CC[C@@H]1[C@@H]2[C@@H](O)C[C@@]2(C)[C@H]1CC[C@]2(O)C(=O)CO [Prednisolone]	-0.285	-0.493	-0.674	-0.403	-0.432	-0.544
CC(=O)OC(C)C[N+](C)(C)C (stereo not drawn) [Methacholine chloride]	-0.38	0.107	-0.0801	-0.293	-0.383	-0.341
CN(C)C(=N)NC(=N)N [Metformin hydrochloride]	-0.525	-0.838	-0.902	-0.3	-0.437	-0.498
CN1CCCN(C(c2ccccc2)c2ccc(Cl)cc2)CC1 (stereo not drawn) [Homochlorcyclizine dihydrochloride]	2.75	1.74	0.946	-0.527	2.1	1.46
CCCN(CCC)S(=O)(=O)c1ccc(C(=O)O)cc1 [Probenecid]	-0.546	-0.569	-0.756	-0.679	-0.526	-0.61
O=C(O)CCCC[C@@H]1SC[C@@H]2NC(=O)N[C@@H]21 [Biotin]	-0.478	-0.782	-0.69	-0.491	-0.471	-0.52
OC(CCN1CCCCC1)(c1ccccc1)C1CCCCC1 (stereo not drawn) [Trihexyphenidyl-D,L Hydrochloride]	1.27	1.51	0.138	-0.301	0.357	0.149
CCN(CC)C(=O)Nc1ccc(OCC(O)CNC(C)(C)C)c(C(C)=O)c1 (stereo not drawn) [Celiprolol HCl]	0.0633	0.456	-0.229	-0.152	-0.388	-0.405
c1ccc2c(c1)CCCc1cc(NCCN3CCOCC3)nnc1-2	-0.68	-0.691	-0.665	-0.162	-0.491	-0.0973
O=C1C(O)=C([C@H]2CC[C@H](c3ccc(Cl)cc3)CC2)C(=O)c2ccccc21 [Atovaquone]	-0.63	-0.824	-0.408	-0.361	-0.555	-0.654
CN[C@H](CC(C)C)C(=O)N[C@H]1C(=O)N[C@@H](CC(N)=O)C(=O)N[C@H]2C(=O)N[C@H]3C(=O)N[C@H](C(=O)N[C@H](C(=O)O)c4cc(O)cc(O)c4-c4cc3ccc4O)[C@H](O)c3ccc(c(Cl)c3)Oc3cc2cc(c3O[C@@H]2O[C@H](CO)[C@@H](O)[C@H](O)[C@H]2O[C@H]2C[C@](C)(N)[C@H](O)[C@H](C)O2)Oc2ccc(cc2Cl)[C@H]1O [Vancomycin hydrochloride]	-0.435	-0.0824	-0.355	-0.041	-0.42	-0.35
COC(=O)CCc1ccc(OCC(O)CNC(C)C)cc1 (stereo not drawn) [Esmolol hydrochloride]	-0.258	-0.524	-0.179	0.319	-0.36	-0.273
CN(C)CCn1nnnc1SCC1=C(C(=O)O)N2C(=O)[C@@H](NC(=O)Cc3csc(N)n3)[C@H]2SC1 [Cefotiam hydrochloride]	-0.662	-1.47	-0.797	-1.09	-0.548	-0.711
CC(C)(C)NC[C@H](O)c1ccc(O)c(CO)c1 [Levalbuterol hydrochloride]	-0.401	-1.22	0.171	-0.774	-0.471	-0.476
CNCC[C@@H](Oc1ccccc1C)c1ccccc1 [Tomoxetine hydrochloride]	-0.073	-0.709	0.0322	-0.417	-0.072	-0.0592
O=C1c2ccccc2S(=O)(=O)N1CCCCN1CCN(c2ncccn2)CC1 [Ipsapirone]	-0.419	0.911	-0.664	-0.262	-0.426	0.0372
O=S(=O)(O)c1cc(O)ccc1O [Ethamsylate]	-0.297	0.237	0.0355	-0.226	-0.436	-0.57
CC(C)NC(=N)NC(=N)Nc1ccc(Cl)cc1 [Proguanil hydrochloride]	-0.302	1.15	-0.0125	0.372	-0.375	-0.0535
O=C(CCCN1CCC(O)(c2ccc(Cl)cc2)CC1)c1ccc(F)cc1 [Haloperidol]	2.66	2.75	1.61	0.834	2.42	2.21
Clc1ccc(C(c2ccccc2Cl)C(Cl)Cl)cc1 (stereo not drawn) [Mitotane]	-0.586	-1.29	-0.251	-0.167	-0.511	-0.815
CCOc1ccc2ccccc2c1C(=O)N[C@@H]1C(=O)N2[C@@H]1SC(C)(C)[C@@H]2C(=O)O [Nafcillin sodium salt monohydrate]	-0.558	-0.117	-0.348	-0.195	-0.443	-0.476
